Data from PubChem BioAssay AID1159580 (chemical genetic matrix, 2015).
In all, about 5,500 compounds went through this assay and about 2,000 (36%) were called active. Another 18% or so got no clear call; they are omitted. Cut-off read from the data, not from the text of the source: active = normalized growth mostly below about 0.91 (no sharp cut-off); inconclusive = no clear call, values can overlap the other calls; inactive = mostly above about 0.92. The list shows a part of the results.

Assay: chemical genetic growth profiling, strain panel (AID 1159580);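 note: tested at 20 µM; growth read once vehicle control cultures reached saturation at 30 °C; 1 = growth at the plate median or of vehicle wells; lower values mean less growth of the strain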
Conditions: growth OD

Measured: normalized growth

CC(C(=O)O)c1ccc(-c2ccccc2)c(F)c1 (configuration not stated)
active: S. cerevisiae deletion strains, locus YJR066W, strain TOR1, active compounds read low 0.762 | S. cerevisiae deletion strains, locus YKL068W, active compounds read low 0.912 | S. cerevisiae deletion strains, locus YKL085W, strain MDH1 (second series), active compounds read low 0.919 | S. cerevisiae deletion strains, locus YKL085W, strain MDH1, active compounds read low 0.919 | S. cerevisiae deletion strains, locus YKR001C, strain vps1, active compounds read low 0.827 | S. cerevisiae deletion strains, locus YLR113W, strain HOG1, active compounds read low 0.62 | S. cerevisiae deletion strains, locus YLR262C, strain YPT6 (second series), active compounds read low 0.846 | S. cerevisiae deletion strains, locus YNL183C, strain NPR1, active compounds read low 0.783 | S. cerevisiae deletion strains, locus YNL248C, strain rpa49, active compounds read low 0.817 | S. cerevisiae deletion strains, locus YNL271C, strain bni1, active compounds read low 0.888 | S. cerevisiae deletion strains, locus YNL298W, strain CLA4, active compounds read low 0.792 | S. cerevisiae deletion strains, locus YOR231W, strain MKK1, active compounds read low 0.732 | S. cerevisiae deletion strains, locus YPL256C, strain CLN2, active compounds read low 0.736 | S. cerevisiae deletion strains, locus YPR141C, strain kar3, active compounds read low 0.913
inactive: S. cerevisiae deletion strains, locus YJR043C, strain POL32, active compounds read low 0.979 | S. cerevisiae deletion strains, locus YJR075W, strain HOC1, active compounds read low 0.978 | S. cerevisiae deletion strains, locus YKL009W, strain mrt4, active compounds read low 0.899 | S. cerevisiae deletion strains, locus YKL160W, strain elf1, active compounds read low 1.03 | S. cerevisiae deletion strains, locus YKR026C, strain gcn3, active compounds read low 0.977 | S. cerevisiae deletion strains, locus YKR091W, strain srl3, active compounds read low 0.988 | S. cerevisiae deletion strains, locus YLL001W, strain dnm1, active compounds read low 1.02 | S. cerevisiae deletion strains, locus YLL026W, active compounds read low 0.987 | S. cerevisiae deletion strains, locus YLL041C, strain sdh2, active compounds read low 0.97 | S. cerevisiae deletion strains, locus YLR027C, strain aat2, active compounds read low 0.976 | S. cerevisiae deletion strains, locus YLR039C, strain RIC1, active compounds read low 0.79 | S. cerevisiae deletion strains, locus YLR058C, strain SHM2, active compounds read low 0.99 | S. cerevisiae deletion strains, locus YLR102C, strain apc9, active compounds read low 0.954 | S. cerevisiae deletion strains, locus YLR221C, strain rsa3, active compounds read low 1 | S. cerevisiae deletion strains, locus YLR258W, strain gsy2, active compounds read low 0.983 | S. cerevisiae deletion strains, locus YLR262C, strain YPT6, active compounds read low 0.773 | S. cerevisiae deletion strains, locus YLR268W, strain sec22, active compounds read low 0.955 | S. cerevisiae deletion strains, locus YLR320W, strain mms22, active compounds read low 1.05 | S. cerevisiae deletion strains, locus YLR330W, strain CHS5, active compounds read low 0.969 | S. cerevisiae deletion strains, locus YLR342W, strain FKS1 (second series), active compounds read low 0.936 | S. cerevisiae deletion strains, locus YLR342W, strain FKS1, active compounds read low 0.984 | S. cerevisiae deletion strains, locus YLR357W, strain rsc2, active compounds read low 1.01 | S. cerevisiae deletion strains, locus YLR370C, strain arc18, active compounds read low 0.989 | S. cerevisiae deletion strains, locus YLR371W, strain rom2, active compounds read low 0.996 | S. cerevisiae deletion strains, locus YLR384C, strain iki3, active compounds read low 1.01 | S. cerevisiae deletion strains, locus YLR418C, strain cdc73, active compounds read low 1.01 | S. cerevisiae deletion strains, locus YML016C, strain PPZ1, active compounds read low 0.981 | S. cerevisiae deletion strains, locus YML032C, strain rad52, active compounds read low 0.951 | S. cerevisiae deletion strains, locus YML120C, strain ndi1, active compounds read low 0.996 | S. cerevisiae deletion strains, locus YML124C, strain tub3, active compounds read low 0.96 | S. cerevisiae deletion strains, locus YMR058W, strain fet3, active compounds read low 0.994 | S. cerevisiae deletion strains, locus YMR078C, strain ctf18, active compounds read low 0.94 | S. cerevisiae deletion strains, locus YMR125W, strain sto1, active compounds read low 1 | S. cerevisiae deletion strains, locus YMR129W, active compounds read low 0.968 | S. cerevisiae deletion strains, locus YMR205C, strain PFK2, active compounds read low 1.03 | S. cerevisiae deletion strains, locus YMR223W, strain ubp8, active compounds read low 1.02 | S. cerevisiae deletion strains, locus YMR231W, strain pep5, active compounds read low 0.969 | S. cerevisiae deletion strains, locus YMR307W, strain GAS1, active compounds read low 0.938 | S. cerevisiae deletion strains, locus YNL067W, strain RPL9B, active compounds read low 0.974 | S. cerevisiae deletion strains, locus YNL071W, strain lat1, active compounds read low 0.985 | S. cerevisiae deletion strains, locus YNL209W, strain ssb2, active compounds read low 1.01 | S. cerevisiae deletion strains, locus YNL233W, strain BNI4, active compounds read low 0.991 | S. cerevisiae deletion strains, locus YNL250W, strain rad50, active compounds read low 0.908 | S. cerevisiae deletion strains, locus YNL307C, strain MCK1, active compounds read low 0.947 | S. cerevisiae deletion strains, locus YNL322C, strain KRE1 (second series), active compounds read low 0.964 | S. cerevisiae deletion strains, locus YNL322C, strain KRE1, active compounds read low 0.975 | S. cerevisiae deletion strains, locus YNR049C, strain mso1, active compounds read low 0.981 | S. cerevisiae deletion strains, locus YNR052C, strain pop2, active compounds read low 0.952 | S. cerevisiae deletion strains, locus YOL012C, strain htz1 1.06 | S. cerevisiae deletion strains, locus YOL147C, strain pex11, active compounds read low 0.969 | S. cerevisiae deletion strains, locus YOR001W, strain rrp6, active compounds read low 0.95 | S. cerevisiae deletion strains, locus YOR061W, strain CKA2, active compounds read low 0.973 | S. cerevisiae deletion strains, locus YOR069W, strain VPS5, active compounds read low 0.994 | S. cerevisiae deletion strains, locus YOR070C, strain gyp1, active compounds read low 1 | S. cerevisiae deletion strains, locus YOR080W, strain dia2, active compounds read low 1.01 | S. cerevisiae deletion strains, locus YOR083W, strain WHI5, active compounds read low 1.03 | S. cerevisiae deletion strains, locus YOR106W, strain vam3, active compounds read low 0.994 | S. cerevisiae deletion strains, locus YOR136W, strain idh2, active compounds read low 0.989 | S. cerevisiae deletion strains, locus YOR144C, strain elg1, active compounds read low 0.965 | S. cerevisiae deletion strains, locus YOR184W, strain ser1, active compounds read low 0.972 | S. cerevisiae deletion strains, locus YOR265W, strain rbl2, active compounds read low 1 | S. cerevisiae deletion strains, locus YOR270C, strain vph1, active compounds read low 1.05 | S. cerevisiae deletion strains, locus YOR290C, strain snf2, active compounds read low 0.97 | S. cerevisiae deletion strains, locus YOR316C, strain cot1, active compounds read low 0.965 | S. cerevisiae deletion strains, locus YPL051W, strain arl3, active compounds read low 0.981 | S. cerevisiae deletion strains, locus YPL078C, strain atp4, active compounds read low 1 | S. cerevisiae deletion strains, locus YPL106C, strain sse1, active compounds read low 1.05 | S. cerevisiae deletion strains, locus YPL240C, strain hsp82, active compounds read low 0.985 | S. cerevisiae deletion strains, locus YPR119W, strain clb2, active compounds read low 0.95 | S. cerevisiae deletion strains, locus YPR163C, strain tif3, active compounds read low 0.957 | S. cerevisiae deletion strains, locus YPR167C, strain met16, active compounds read low 0.962 | S. cerevisiae deletion strains, strain wtn01, active compounds read low 0.971 | S. cerevisiae strains, strain wild type, active compounds read low 0.968
